Reference: PubChem BioAssay (Tox21)
Unmarked numbers belong to inactive results. Results filed as inconclusive are left out. Where a call stands in place of a potency, no number is given. Active and inactive are the calls of the source. Unless noted, calls come from the whole dose curve; as a rule, active = well fitted curve in the direction sought with a large enough effect in the repeat runs; inconclusive = weak or mixed curves; inactive = no such curve, though single readings can be large; an effect the other way counts as inactive or inconclusive.

Legend:
[1] = qHTS assay to identify small molecule antagonists of the estrogen receptor alpha (ER-alpha) signaling pathway using the BG1 cell line in the presence of 0.1 nM 17-beta-estradiol - cell viability counter screen (AID 1259241); note: nearly all actives have a fitted effect of over 40% in size
Procedure, shortened: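 Estradiol-stimulated (0.1 nM) VM7Luc4E2 cells exposed to compounds 22 hr; viability measured by fluorescence of cleaved CellTiter-Fluor substrate after 30 min.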

[2] = qHTS assay to identify small molecule antagonists of the androgen receptor (AR) signaling pathway using the MDA cell line in the presence of 0.5 nM R1881 - cell viability counter screen (AID 1259242); note: nearly all actives have a fitted effect of over 45% in size
Procedure, shortened: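 MDA-kb2 cells (MMTV-luciferase, AR/GR responsive) were treated with compounds plus 0.5 nM R1881 (final) for 16 hr at 37C, 0% CO2. Viability was then read in the same wells as live-cell protease fluorescence (CellTiter-Fluor, 30 min).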

[3] = target: Estrogen receptor (Homo sapiens) (UniProt P03372); assay: qHTS assay to identify small molecule antagonists of the estrogen receptor alpha (ER-alpha) signaling pathway using the BG1 cell line in the presence of 0.1 nM 17-beta-estradiol (AID 1259244); note: nearly all actives have a fitted effect of over 50% in size; note: potency is the fitted concentration of half-maximal effect
Procedure, shortened: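 VM7Luc4E2 cells (endogenous full-length ER-alpha, 4×ERE-luciferase), kept 5 days in phenol red-free, charcoal-stripped FBS medium; 4,000 cells/well. Compounds added with 0.1 nM (final) 17beta-estradiol, 22 hr at 37C; luminescence read with ONE-Glo after 30 min.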

[4] = qHTS assay to identify small molecule phospholipidosis (PLD) inducers (AID 1259344; active = well fitted curve in the direction sought with a large enough effect; an effect the other way counts as inactive or inconclusive)
Procedure, shortened: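 Phospholipidosis is scored by imaging LipidTOX-stained pits in HepG2 cells exposed to compound for 24 h at 37 C; pit counts and integrated intensities per well and per cell serve as outputs.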

[5] = qHTS assay to identify small molecule HDAC inhibitors (AID 1259364); note: nearly all actives have a fitted effect of over 45% in size; note: potency is the fitted concentration of half-maximal effect
Procedure, shortened: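 Wild-type HCT-116 cells, plated overnight at 37 C, exposed to compounds 2 hr at 37 C; luminogenic HDAC-Glo substrate then added 30 min at room temperature. Luminescence reports relative endogenous class I/II HDAC activity.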

[6] = qHTS assay to identify small molecule agonists of the sonic hedgehog signaling (Shh) pathway (AID 1259368; calls by dose curve;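 note: NIH/3T3-derived 3T3Gli1-Luc cells carrying a stable Gli1-driven firefly luciferase reporter; series mostly up to about 92 µM; nearly all actives have a fitted effect of over 15% in size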)
Procedure, shortened: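 NIH/3T3-derived 3T3Gli1-Luc cells with stably integrated Gli1-driven firefly luciferase, 2,000 cells/well, compounds added after 4 hr. Incubated 24 hr at 37C, 5% CO2; luminescence read after 30 min with luciferase reagent at room temperature.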

[7] = qHTS assay to identify small molecule antagonists of the sonic hedgehog signaling (Shh) pathway (AID 1259369; calls by dose curve; note: nearly all actives have a fitted effect of over 45% in size; note: potency is the fitted concentration of half-maximal effect)
Procedure, shortened: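 NIH/3T3-derived Gli1-Luc reporter cells plated 4 h, dosed with compound, then stimulated with conditioned medium for 24 h at 37 C. Firefly luciferase luminescence read after 30 min with detection reagent at room temperature.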

[8] = target: Estrogen receptor beta (Homo sapiens) (UniProt Q92731); assay: qHTS assay to identify small molecule agonists of the estrogen receptor beta (ER-beta) signaling pathway (AID 1259377; active = well fitted activation curve with a large enough effect in the signal ratio in the repeat runs, not every such curve was filed as active; the % refers to the signal ratio)
Procedure, shortened: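 Read-out: beta-lactamase FRET fluorescence. Cell line: ER-beta-UAS-bla HEK293T in 2% charcoal-stripped FBS. Exposure: 16 hr at 37C. Substrate step: 2 h at room temperature.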

[9] = target: Estrogen receptor beta (Homo sapiens) (UniProt Q92731); assay: qHTS assay to identify small molecule antagonists of the estrogen receptor beta (ER-beta) signaling pathway (AID 1259378; active = well fitted inhibition curve with a large enough effect in the signal ratio in the repeat runs, not every such curve was filed as active; the % refers to the signal ratio)
Procedure, shortened: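 Antagonist mode: compounds added to beta-lactamase reporter HEK293T ER-beta-UAS cells stimulated with E2 (1nM final), 16 hr at 37C. LiveBLAzer B/G FRET substrate, 2 hours room temperature, fluorescence read-out.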

[10] = qHTS assay to identify small molecule antagonists of the estrogen receptor beta (ER-beta) signaling pathway - cell viability counter screen (AID 1259382);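 note: HEK293T cells carrying ER-beta-UAS-bla reporter stimulated with estradiol; series mostly up to about 92 µM; nearly all actives have a fitted effect of over 55% in size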
Procedure, shortened: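 ER-beta-UAS-bla HEK293T cells in 2% charcoal-stripped FBS medium, treated with compound plus 1 nM 17-beta-estradiol for 16 h at 37C. Viability read by CellTiter-Glo luminescence after 30 min at room temperature in the same wells.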

[11] = target: Estrogen receptor (Homo sapiens) (UniProt P03372); assay: qHTS assay to identify small molecule agonists of the estrogen receptor alpha (ER-alpha) signaling pathway in the presence of an antagonist (AID 1259383; calls by dose curve; note: top concentration of the series differs between compounds; nearly all actives have a fitted effect of over 15% in size)
Procedure, shortened: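 VM7Luc4E2 cells express endogenous full-length ER-alpha with an ERE-luciferase reporter and were hormone-deprived for 5 days. Compounds at 15 concentrations were added with 10.0nM ICI-182,780 for 22hr at 37C. Luminescence was read with ONE-Glo.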

[12] = qHTS assay to identify small molecule agonists or antagonists of the thyroid stimulating hormone receptor (TSHR) signaling pathway - wild type cell line counter screen (AID 1259384; calls by dose curve)
Procedure, shortened: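 Counter screen in untransfected Hek293: compounds (15-point titration, triplicate) plus phosphodiesterase inhibitor Ro20-1724 added after 18 h plating; 30 min RT. Intracellular cAMP via competitive d2/cryptate immunoassay, 1 h incubation.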

[13] = target: Thyrotropin receptor (Homo sapiens) (UniProt P16473); assay: qHTS assay to identify small molecule antagonists of the thyroid stimulating hormone receptor (TSHR) signaling pathway (AID 1259385; calls by dose curve; note: nearly all actives have a fitted effect of over 20% in size)
Procedure, shortened: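 Antagonist mode: compound-treated TSHR-expressing HEK293 cells were stimulated with 1.5 ng/mL TSH (final) in presence of Ro20-1724 for 30 min at RT. HTRF cAMP detection after 1 h; each compound tested at 15 concentrations, triplicate.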

[14] = qHTS assay to identify small molecule antagonists of the sonic hedgehog signaling (Shh) pathway - cell viability counter screen (AID 1259367); note: nearly all actives have a fitted effect of over 55% in size
Procedure, shortened: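 Cells: 3T3 Gli1-Luc, 2,000/well, 4 hr pre-incubation. Compounds in DMSO, then conditioned medium. Incubation 24 hr, 37C, 5% CO2. CellTiter-Fluor at 23 hr, 1 hr, fluorescence.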

[15] = qHTS assay to identify small molecule agonists of the androgen receptor (AR) signaling pathway in the presence of an antagonist - cell viability counter screen (AID 1259379);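 note: MDA-kb2 human breast cancer cells carrying an MMTV luciferase reporter; series mostly up to about 92 µM; nearly all actives have a fitted effect of over 25% in size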
Procedure, shortened: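 MDA-kb2 cells (MMTV-luciferase, AR/GR), 3,000/well, 5 h attachment, then 3.0 µM nilutamide (final) and compounds at 15 concentrations. Viability by CellTiter-Fluor fluorescence after 16 h at 37 °C, 0% CO2, in the reporter wells.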

[16] = qHTS assay to identify small molecule agonists of the estrogen receptor beta (ER-beta) signaling pathway - cell viability counter screen (AID 1259380); note: nearly all actives have a fitted effect of over 30% in size
Procedure, shortened: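 ER-beta-UAS-bla HEK293T cells in medium with 2% charcoal-stripped FBS, pre-incubated 6 hr, then treated 16 hr at 37C. Cytotoxicity read in the same wells by CellTiter-Glo luminescence after 30 min at room temperature.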

[17] = qHTS assay to identify small molecule HDAC inhibitors - cell viability counter screen (AID 1259365); note: series mostly up to about 92 µM; nearly all actives have a fitted effect of over 50% in size
Procedure, shortened: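 After overnight seeding at 1,500 cells per well, wild-type HCT-116 cultures took up compounds in DMSO for 2hr at 37 C. Viable cell content came from luminescence with CellTiter-Glo.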

[18] = qHTS assay to identify small molecule agonists of the sonic hedgehog signaling (Shh) pathway - cell viability counter screen (AID 1259366); note: nearly all actives have a fitted effect of over 50% in size
Procedure, shortened: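 Same-well cytotoxicity read. Gli1-Luc reporter 3T3 cells; compounds 24hr, 37C/5% CO2; CellTiter-Fluor fluorescence.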

Estrogen receptor (Homo sapiens), sequence (P03372 whole entry, looked up): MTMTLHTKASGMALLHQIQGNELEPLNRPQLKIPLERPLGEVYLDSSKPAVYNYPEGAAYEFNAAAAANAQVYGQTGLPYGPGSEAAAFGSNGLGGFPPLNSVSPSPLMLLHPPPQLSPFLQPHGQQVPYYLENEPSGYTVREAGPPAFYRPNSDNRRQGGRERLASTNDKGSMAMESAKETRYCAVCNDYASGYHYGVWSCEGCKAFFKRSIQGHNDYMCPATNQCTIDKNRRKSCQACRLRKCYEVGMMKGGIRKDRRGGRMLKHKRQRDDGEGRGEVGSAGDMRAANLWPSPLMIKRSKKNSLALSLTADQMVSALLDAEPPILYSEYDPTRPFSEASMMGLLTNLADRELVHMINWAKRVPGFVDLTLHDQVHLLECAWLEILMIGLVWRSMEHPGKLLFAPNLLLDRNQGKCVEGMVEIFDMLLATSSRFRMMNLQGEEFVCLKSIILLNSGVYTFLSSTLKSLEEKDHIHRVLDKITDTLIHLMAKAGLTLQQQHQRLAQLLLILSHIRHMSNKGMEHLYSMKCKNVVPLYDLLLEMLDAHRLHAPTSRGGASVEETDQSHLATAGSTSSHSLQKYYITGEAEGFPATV
Estrogen receptor beta (Homo sapiens), sequence (Q92731 whole entry, looked up): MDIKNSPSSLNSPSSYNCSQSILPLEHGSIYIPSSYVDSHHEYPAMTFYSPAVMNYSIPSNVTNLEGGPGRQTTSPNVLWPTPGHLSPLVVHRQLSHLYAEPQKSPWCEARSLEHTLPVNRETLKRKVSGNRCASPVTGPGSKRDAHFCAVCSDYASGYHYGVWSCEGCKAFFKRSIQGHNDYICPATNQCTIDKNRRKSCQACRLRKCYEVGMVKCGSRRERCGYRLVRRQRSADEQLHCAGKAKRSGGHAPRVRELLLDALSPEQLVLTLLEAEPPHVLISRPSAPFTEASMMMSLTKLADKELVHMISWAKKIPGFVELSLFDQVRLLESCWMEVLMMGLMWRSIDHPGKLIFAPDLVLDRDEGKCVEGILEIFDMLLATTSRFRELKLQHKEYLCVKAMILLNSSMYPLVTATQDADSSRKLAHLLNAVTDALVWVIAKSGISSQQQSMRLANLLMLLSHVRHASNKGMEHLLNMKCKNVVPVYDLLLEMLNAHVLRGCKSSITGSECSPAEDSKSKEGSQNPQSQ
Thyrotropin receptor (Homo sapiens), sequence (P16473 whole entry, looked up): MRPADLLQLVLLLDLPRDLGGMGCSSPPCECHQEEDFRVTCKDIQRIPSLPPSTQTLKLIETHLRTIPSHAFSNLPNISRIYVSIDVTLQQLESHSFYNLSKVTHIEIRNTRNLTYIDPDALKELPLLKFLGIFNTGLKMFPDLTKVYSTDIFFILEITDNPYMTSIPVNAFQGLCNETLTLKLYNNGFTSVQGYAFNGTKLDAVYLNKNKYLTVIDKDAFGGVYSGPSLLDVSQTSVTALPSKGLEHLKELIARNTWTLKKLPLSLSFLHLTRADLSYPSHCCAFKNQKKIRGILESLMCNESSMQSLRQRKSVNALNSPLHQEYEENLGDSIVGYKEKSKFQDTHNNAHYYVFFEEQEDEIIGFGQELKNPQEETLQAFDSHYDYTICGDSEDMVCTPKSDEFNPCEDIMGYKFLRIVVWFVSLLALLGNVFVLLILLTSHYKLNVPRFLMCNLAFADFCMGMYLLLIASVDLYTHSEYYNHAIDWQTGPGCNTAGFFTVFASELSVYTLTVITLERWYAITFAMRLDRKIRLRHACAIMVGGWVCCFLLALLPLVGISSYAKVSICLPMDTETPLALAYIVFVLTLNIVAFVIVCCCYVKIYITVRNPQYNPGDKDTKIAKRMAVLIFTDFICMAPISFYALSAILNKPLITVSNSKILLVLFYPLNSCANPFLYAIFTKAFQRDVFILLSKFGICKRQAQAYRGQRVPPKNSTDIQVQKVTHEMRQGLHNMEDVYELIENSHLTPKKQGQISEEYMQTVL

| Compound | Potency [1] | Potency [2] | Potency [3] | Potency [4] | Potency [5] | Potency [6] | Potency [7] | Potency [8] | Potency [9] | Potency [10] | Potency [11] | Potency [12] | Potency [13] | Potency [14] | Potency [15] | Potency [16] | PLD induction [4] | Potency [17] | Potency [18] |
| --- | --- | --- | --- | --- | --- | --- | --- | --- | --- | --- | --- | --- | --- | --- | --- | --- | --- | --- | --- |
| CCOC(=O)c1c(N)sc2c1CCN(Cc1ccccc1)C2 | inactive | inactive | 29.8 µM (active) | inactive | inactive | inactive | 10.6 µM (active) | inactive | inactive | inactive | inactive | inactive | inactive | – | – | – | – | – | – |
| CCN(CC)CCNC(=O)c1cc(Cl)c(N)cc1OC | inactive | inactive | inactive | inactive | inactive | inactive | inactive | inactive | inactive | inactive | inactive | inactive | inactive | inactive | inactive | inactive | – | – | – |
| COc1cc(NS(=O)(=O)c2ccc(N)cc2)nc(C)n1 | inactive | inactive | inactive | – | inactive | inactive | inactive | – | – | inactive | inactive | inactive | inactive | inactive | inactive | inactive | -3.88% [at 7.66 µM] | inactive | inactive |
| CC(C)C1CCC(C(=O)N[C@H](Cc2ccccc2)C(=O)O)CC1 (stereo partly drawn) | inactive | inactive | inactive | inactive | inactive | inactive | inactive | inactive | inactive | inactive | inactive | inactive | inactive | inactive | – | inactive | – | inactive | inactive |
| O=C(Nc1ccc(C(=O)O)c(O)c1)c1ccccc1 | inactive | inactive | inactive | inactive | 1.68 µM (active) | inactive | inactive | inactive | inactive | inactive | inactive | inactive | inactive | inactive | inactive | inactive | – | inactive | inactive |
| CCCCCCCCCCCC(=O)OCC(O)CO (stereo not drawn) | inactive | inactive | inactive | inactive | inactive | inactive | inactive | inactive | – | – | inactive | – | – | inactive | inactive | – | – | inactive | inactive |
| CC(CO)(CO)C(=O)O | inactive | inactive | inactive | – | inactive | inactive | inactive | inactive | inactive | inactive | inactive | – | – | inactive | inactive | inactive | – | inactive | inactive |
| N[C@@H](Cc1cc(I)c(O)c(I)c1)C(=O)O | inactive | inactive | inactive | inactive | inactive | inactive | inactive | – | – | inactive | inactive | inactive | – | inactive | inactive | – | – | inactive | inactive |
| CNC1CCCN(c2c(F)cc3c(=O)c(C(=O)O)cn(C4CC4)c3c2OC)C1 (stereo not drawn) | inactive | inactive | inactive | inactive | inactive | inactive | inactive | inactive | inactive | inactive | inactive | inactive | inactive | inactive | inactive | inactive | – | inactive | inactive |
| COc1ccc(-c2cc(C(F)F)nn2-c2ccc(S(N)(=O)=O)cc2)cc1F | inactive | inactive | inactive | inactive | inactive | inactive | – | inactive | inactive | inactive | – | – | – | inactive | inactive | – | – | – | – |
| COC1CCC=CO1 (stereo not drawn) | inactive | inactive | inactive | – | inactive | inactive | inactive | inactive | inactive | inactive | inactive | inactive | inactive | inactive | inactive | inactive | – | inactive | inactive |
| CCOc1ncc(F)c(=O)[nH]1 | inactive | inactive | inactive | – | inactive | inactive | inactive | inactive | inactive | inactive | inactive | inactive | inactive | inactive | inactive | inactive | – | inactive | inactive |
| CCOCCC(=O)OCC | inactive | inactive | inactive | – | inactive | inactive | inactive | inactive | inactive | inactive | inactive | – | – | inactive | inactive | inactive | – | inactive | inactive |
| COc1ccc(C(=O)NCc2ccc(OCCN(C)C)cc2)cc1OC | inactive | inactive | inactive | inactive | inactive | inactive | inactive | inactive | inactive | inactive | – | – | – | inactive | – | inactive | – | inactive | inactive |
| CC(=O)Oc1cccc(O)c1 | inactive | inactive | inactive | inactive | inactive | – | inactive | – | inactive | inactive | inactive | inactive | inactive | inactive | inactive | inactive | – | inactive | – |
| Cc1ccc(N(CC2=NCCN2)c2cccc(O)c2)cc1 | inactive | inactive | inactive | inactive | inactive | inactive | – | inactive | inactive | inactive | inactive | inactive | inactive | – | inactive | – | – | inactive | – |
